A selection: hits, their analogues and other compounds. The true share with any hit is near 13%.
USP28 block = human USP28 deubiquitinase inhibition; Q96RU2; inhibition, % at 25 µM; 47,000 compounds, 3% hits; purified USP28, Ub-rhodamine cleavage fluorescence, 30 min; AID 1645857
USP10 inh = blocks human USP10 ubiquitin-rhodamine cleavage | inhibition, % at 20 µM | Q14694 | purified USP10, Ub-rhodamine fluorescence, 60 min | 47,000 compounds, 1.1% hits | AID 1645856
USP17 inh = human USP17-like deubiquitinase inhibition; A8MUK1; purified USP17, Ub-rhodamine cleavage fluorescence, 3 h; inhibition, % at 50 µM; 47,000 compounds, 6.5% hits
USP30 inh = inhibitors of human USP30 deubiquitinase | Q70CQ3 | purified USP30, Ub-rhodamine cleavage fluorescence | inhibition, % at 25 µM | 47,000 compounds, 5.3% hits
USP8 inh = inhibitors of human USP8 deubiquitinase. AID 1645853. 47,000 compounds, 4.2% hits. P40818. inhibition, % at 20 µM. purified USP8, Ub-rhodamine cleavage fluorescence, 30 min
Starred values were filed as active, the others as inactive. Rule as the data show it: active = inhibition above about 30%; inactive = the rest.

`COc1ccc(CCNC(=O)c2ccc(CSc3nc4ccncc4[nH]3)cc2)cc1OC` gave USP28 block 33.5*, USP10 inh 1.0, USP17 inh -17.3, USP30 inh -8.5 and USP8 inh 0.7.
`Cc1ccc(CC(=O)NCC(=O)Nc2nc3ccccc3[nH]2)cc1` gave USP28 block 10.0, USP10 inh 6.1, USP17 inh 44.9*, USP30 inh -14.6 and USP8 inh 5.7.
For CCCc1ccc(C(C)NC(=O)c2cnn3c(C(F)F)cc(-c4ccc(OC)cc4)nc23)cc1 (stereo not drawn) the results were USP28 block 17.7, USP10 inh 3.5, USP17 inh 33.6*, USP30 inh 14.7 and USP8 inh 21.6.
Screening CC(=O)Nc1cccc(NC(=O)c2ccc(CSc3ccc(Cl)cc3)cc2)c1 returned USP28 block -7.0, USP10 inh -4.2, USP17 inh -3.4, USP30 inh -18.4 and USP8 inh -1.5.
`COc1ccc(N2CCN(c3nccc4ccc(C(=O)Nc5ccc(OC)c(OC)c5)cc34)CC2)cc1` gave USP28 block -10.5, USP10 inh -0.9, USP17 inh -4.7, USP30 inh -21.2 and USP8 inh -3.4.
`O=C(NCCN1CCCCC1)c1[nH]nc2c1COc1ccccc1-2` gave USP28 block 10.3, USP10 inh 0.0, USP17 inh 8.7, USP30 inh 22.1 and USP8 inh 20.3.
For CSCCC(NC(=O)/C=C/c1cccc(Br)c1)c1nnc2ccccn12 (stereo not drawn) the results were USP28 block -10.3, USP10 inh -3.9, USP17 inh -23.0, USP30 inh -9.9 and USP8 inh -23.2.
For COc1cccc(NC2=NS(=O)(=O)c3ccccc32)c1 the results were USP28 block 23.4, USP10 inh 1.5, USP17 inh 40.8*, USP30 inh 41.3* and USP8 inh 23.0.
For COc1ccc(F)cc1S(=O)(=O)N1CCCC(c2nc(C)c3c(n2)N(C)C(=O)CC3)C1 (stereo not drawn) the results were USP28 block -1.8, USP10 inh 0.0, USP17 inh -2.8, USP30 inh 0.1 and USP8 inh -0.9.
Cc1sc2ncn3c(=O)n(CC(=O)Nc4ccc(F)c(Cl)c4)nc3c2c1C was read as USP28 block 7.3, USP10 inh -3.3, USP17 inh 52.7*, USP30 inh 16.2 and USP8 inh -2.6.
Screening O=C(NCc1ccccc1)C1CCN(c2cnc(N3CCCCCC3)nc2)CC1 returned USP28 block -8.0, USP10 inh -1.4, USP17 inh -26.8, USP30 inh -115.3 and USP8 inh -20.1.
For N#Cc1ccc(CN2CCCC23Cc2ccccc2CNC3=O)cc1 (stereo not drawn) the results were USP28 block 6.3, USP10 inh 0.6, USP17 inh 6.4, USP30 inh 21.6 and USP8 inh 5.0.
Screening CC1CCN(c2c(S(=O)(=O)c3ccccc3)cnc3ccc(F)cc23)CC1 returned USP28 block 2.9, USP10 inh 4.2, USP17 inh -2.6, USP30 inh 7.2 and USP8 inh -8.6.
For O=C(NCc1cccnc1)C1CCc2nc(N3CCN(C(=O)C4CCC4)CC3)sc2C1 (stereo not drawn) the results were USP28 block -6.3, USP10 inh -4.1, USP17 inh -3.7, USP30 inh -7.0 and USP8 inh -0.2.
Cc1cc(N2CCN(c3ncccn3)CC2)nc2ccc(NC(=O)/C=C/c3ccccc3Cl)cc12 was read as USP28 block 40.3*, USP10 inh -1.1, USP17 inh 51.4*, USP30 inh 9.7 and USP8 inh 15.3.
Screening Cc1ccc(NC(=O)Cc2nnc3c(-c4nc(C5CC5)no4)cccn23)cc1F returned USP28 block -9.2, USP10 inh 53.8*, USP17 inh 9.6, USP30 inh -21.5 and USP8 inh 93.4*.
`O=C(Nc1ccccc1)c1nc(-c2cn(-c3ccccc3)nn2)no1` gave USP28 block 19.4, USP10 inh 4.5, USP17 inh 16.8, USP30 inh 41.4* and USP8 inh 20.0.
For O=C(CSc1n[nH]c(-c2cc(Br)ccc2O)n1)NCCc1ccccc1 the results were USP28 block 24.8, USP10 inh 16.7, USP17 inh 37.7*, USP30 inh 10.5 and USP8 inh 80.6*.

Source: PubChem
